Measured values from PubChem BioAssay (NCI).
This is part of a sample that, as a whole, favours compounds with a hit. Of some 79,000 tested, about 15% had one in any assay. Calls of active or inactive are those of the source. Cut-off read from the data, not from the text of the source: active = growth inhibition above about 70%; inactive = the rest.

How the values were obtained:
[1] = NCI Yeast Anticancer Drug Screen. Data for the rad52 strain (AID 147);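 note: 0% = growth of vehicle-treated control cultures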; settings: S. cerevisiae rad52 mutant growth inhibition, hits give high values
Method in brief: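 Read-out: growth inhibition versus vehicle-treated controls. Cells were a DNA repair-deficient yeast strain treated with compounds.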

[2] = NCI Yeast Anticancer Drug Screen. Data for the wt1 strain (AID 149);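 note: 0% = growth of vehicle-treated wt1 cultures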; settings: S. cerevisiae wt1 strain (SPY 50644) growth inhibition, hits give high values
Method in brief: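 Readout: yeast growth inhibition, normalised to vehicle controls, in the wt1 strain exposed to test compounds.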

[3] = NCI Yeast Anticancer Drug Screen. Data for the rad50EPP+ strain (AID 151);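 note: 0% = growth of vehicle-treated control cultures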; settings: S. cerevisiae rad50 mutant strain, hits give high values
Method in brief: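 Growth inhibition read against vehicle controls in rad50EPP+ yeast, a strain altered in DNA damage repair, after compound exposure.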

[4] = NCI Yeast Anticancer Drug Screen. Data for the rad50 strain (AID 155);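 note: 0% = growth of vehicle-only cultures of the same strain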; settings: S. cerevisiae rad50 strain growth inhibition, hits give high values
Method in brief: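 Compounds were tested on a yeast strain with an engineered DNA damage repair alteration; the reported value is growth inhibition normalised to vehicle treatment.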

[5] = NCI Yeast Anticancer Drug Screen. Data for the mec2-1 strain (AID 157); settings: S. cerevisiae mec2-1 strain, hits give high values
Method in brief: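 Yeast mec2-1 mutant treated with compound. Readout: growth inhibition vs vehicle controls.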

[6] = NCI Yeast Anticancer Drug Screen. Data for the rad14 strain (AID 159);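 note: 0% = growth of vehicle-treated control cultures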; settings: S. cerevisiae rad14 strain growth inhibition, hits give high values
Method in brief: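 Compound-treated yeast with a defined DNA-repair lesion; growth inhibition normalised to vehicle-treated cultures.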

[7] = NCI Yeast Anticancer Drug Screen. Data for the sgs1 mgt1 strain (AID 161);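 note: 0% = growth of cultures given vehicle only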; settings: S. cerevisiae sgs1 mgt1 strain, hits give high values
Method in brief: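 Mutant yeast exposed to compound; growth scored against vehicle-only wells.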

[8] = NCI Yeast Anticancer Drug Screen. Data for the CLN2oe strain (AID 163);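 note: 0% = growth of vehicle-only control cultures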; settings: S. cerevisiae CLN2oe strain, hits give high values
Method in brief: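 Read-out: yeast growth inhibition, expressed relative to vehicle-only controls. The strain bears an engineered cell-cycle alteration.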

[9] = NCI Yeast Anticancer Drug Screen. Data for the cln2 rad14 strain (AID 165);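 note: 0% = growth equal to vehicle treated cultures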; settings: S. cerevisiae cln2 rad14 strain, hits give high values
Method in brief: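 cln2 rad14 yeast strain; compound exposure; growth inhibition read vs vehicle controls.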

[10] = NCI Yeast Anticancer Drug Screen. Data for the bub3 strain (AID 167); settings: S. cerevisiae bub3 mutant strain, hits give high values
Method in brief: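 Growth of a checkpoint-deficient yeast mutant is measured after compound exposure. Values represent inhibition relative to vehicle.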

[11] = NCI Yeast Anticancer Drug Screen. Data for the wt2 strain (AID 169);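 note: 0% = growth of vehicle-treated yeast cultures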; settings: S. cerevisiae wt2 strain growth inhibition, hits give high values
Method in brief: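 Read-out: growth inhibition versus vehicle-treated control cultures after compound exposure of the yeast strain.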

[12] = NCI Yeast Anticancer Drug Screen. Data for the mlh1 strain (AID 171);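 note: 0% = growth of vehicle-treated control cultures of the same strain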; settings: S. cerevisiae mlh1 strain growth inhibition, hits give high values
Method in brief: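 Read-out: growth inhibition versus vehicle controls. Strain: engineered yeast with a defined DNA repair or cell cycle defect, compound-treated.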

[13] = NCI Yeast Anticancer Drug Screen. Data for the sgs1 strain (AID 173);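 note: 0% = growth of vehicle-only control cultures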; settings: S. cerevisiae sgs1 mutant, hits give high values
Method in brief: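 Read-out: yeast growth inhibition relative to vehicle controls, following compound exposure of a strain with a defined DNA repair/cell cycle alteration.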

[14] = NCI Yeast Anticancer Drug Screen. Data for the mlh1 rad18 strain (AID 175); settings: S. cerevisiae mlh1 rad18 strain growth inhibition, hits give high values
Method in brief: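 Yeast w/ defined DNA-repair lesions; compound exposure; growth vs vehicle controls → % inhibition.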

[15] = NCI Yeast Anticancer Drug Screen. Data for the rad18 strain (AID 177); settings: S. cerevisiae rad18 mutant growth inhibition, hits give high values
Method in brief: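 Readout: growth inhibition vs vehicle controls. Cells: genetically altered yeast strain, DNA repair defect.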

[16] = at 5.0 µM (retest, dose inferred, filed as 0.5)
[17] = at 50.0 µM (retest, dose inferred, filed as 5.0)

Measured: growth inhibition

[N-]=[N+]=NC(c1ccccc1)(c1ccccc1)c1ccccc1
inactive: [1]; at 1.2 µM 8% | [1]; at 3.7 µM 6% | [1]; at 11.0 µM 9% | [1]; at 33.0 µM 29% | [2]; at 1.2 µM 15% | [2]; at 3.7 µM 12% | [2]; at 11.0 µM -6% | [2]; at 33.0 µM 32% | [3]; at 1.2 µM 9% | [3]; at 3.7 µM 15% | [3]; at 11.0 µM 11% | [3]; at 33.0 µM 21% | [3]; at 100.0 µM 28% | [4]; at 1.2 µM 14% | [4]; at 3.7 µM 22% | [4]; at 11.0 µM 6% | [4]; at 33.0 µM 40% | [5]; at 1.2 µM 12% | [5]; at 3.7 µM 11% | [5]; at 11.0 µM 13% | [5]; at 33.0 µM 32% | [6]; at 1.2 µM -9% | [6]; at 3.7 µM 1% | [6]; at 11.0 µM -4% | [6]; at 33.0 µM 24% | [7]; [16] -4% | [8]; at 1.2 µM 29% | [8]; at 3.7 µM 23% | [8]; at 11.0 µM 20% | [8]; at 33.0 µM 26% | [9]; [16] 17% | [10]; at 1.2 µM 3% | [10]; at 3.7 µM -17% | [10]; [16] 12% | [10]; at 11.0 µM -16% | [10]; at 33.0 µM 27% | [11]; at 1.2 µM -14% | [11]; at 3.7 µM -9% | [11]; at 11.0 µM -11% | [11]; at 33.0 µM 16% | [12]; at 1.2 µM 6% | [12]; at 3.7 µM 10% | [12]; at 11.0 µM 13% | [12]; at 33.0 µM 42% | [13]; at 1.2 µM 0% | [13]; at 3.7 µM -15% | [13]; at 11.0 µM -8% | [13]; at 33.0 µM 66% | [15]; at 1.2 µM 10% | [15]; at 3.7 µM 6% | [15]; at 11.0 µM 14% | [15]; at 33.0 µM 37%
active: [1]; at 100.0 µM 94% | [2]; at 100.0 µM 88% | [4]; [16] 100% | [4]; [17] 98% | [4]; at 50.0 µM 85% | [4]; at 100.0 µM 92% | [5]; [16] 99% | [5]; [17] 98% | [5]; at 50.0 µM 80.8% | [5]; at 100.0 µM 95% | [6]; at 100.0 µM 94% | [7]; [17] 84% | [7]; at 50.0 µM 87.7% | [8]; at 100.0 µM 78% | [9]; [17] 89% | [9]; at 50.0 µM 80.5% | [10]; [17] 79% | [10]; at 50.0 µM 87.8% | [10]; at 100.0 µM 86% | [11]; at 100.0 µM 89% | [12]; at 100.0 µM 91% | [13]; at 100.0 µM 87% | [14]; [16] 100% | [14]; [17] 99% | [14]; at 50.0 µM 84.1% | [15]; at 100.0 µM 87%
